Assay results reported in ChEMBL document CHEMBL1961873, “Compounds: GSK PKIS; Assays: Nanosyn kinase panel” (2012).

Tests used:
[1] = biological target: Protein kinase C gamma type (Homo sapiens) (UniProt P05129); settings: at 1 µM;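 further: each value is an averaged percent inhibition of the enzyme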
[2] = biological target: T1, Protein kinase C iota type (Homo sapiens) (UniProt P41743); settings: at 0.1 µM
T1 sequence (whole entry): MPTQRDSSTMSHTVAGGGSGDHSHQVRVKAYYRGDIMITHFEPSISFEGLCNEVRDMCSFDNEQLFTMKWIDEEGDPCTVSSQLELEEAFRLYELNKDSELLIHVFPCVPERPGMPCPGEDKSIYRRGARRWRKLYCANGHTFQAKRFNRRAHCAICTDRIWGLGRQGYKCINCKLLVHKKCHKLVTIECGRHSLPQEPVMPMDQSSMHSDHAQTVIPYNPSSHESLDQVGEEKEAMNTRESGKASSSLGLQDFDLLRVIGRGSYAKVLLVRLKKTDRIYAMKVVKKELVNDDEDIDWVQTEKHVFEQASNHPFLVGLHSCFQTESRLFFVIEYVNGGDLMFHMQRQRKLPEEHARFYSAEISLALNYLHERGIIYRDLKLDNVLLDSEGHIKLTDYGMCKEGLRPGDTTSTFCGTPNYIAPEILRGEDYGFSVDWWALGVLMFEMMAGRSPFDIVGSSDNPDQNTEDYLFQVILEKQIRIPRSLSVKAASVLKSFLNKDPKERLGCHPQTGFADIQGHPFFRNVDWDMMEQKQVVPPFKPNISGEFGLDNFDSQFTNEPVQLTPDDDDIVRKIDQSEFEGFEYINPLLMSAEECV

[3] = biological target: T1, Protein kinase C iota type (Homo sapiens); settings: at 1 µM
[4] = biological target: Protein kinase C theta type (Homo sapiens) (UniProt Q04759); settings: at 0.1 µM
Sequence of Protein kinase C theta type (Homo sapiens) (Q04759 whole entry, looked up): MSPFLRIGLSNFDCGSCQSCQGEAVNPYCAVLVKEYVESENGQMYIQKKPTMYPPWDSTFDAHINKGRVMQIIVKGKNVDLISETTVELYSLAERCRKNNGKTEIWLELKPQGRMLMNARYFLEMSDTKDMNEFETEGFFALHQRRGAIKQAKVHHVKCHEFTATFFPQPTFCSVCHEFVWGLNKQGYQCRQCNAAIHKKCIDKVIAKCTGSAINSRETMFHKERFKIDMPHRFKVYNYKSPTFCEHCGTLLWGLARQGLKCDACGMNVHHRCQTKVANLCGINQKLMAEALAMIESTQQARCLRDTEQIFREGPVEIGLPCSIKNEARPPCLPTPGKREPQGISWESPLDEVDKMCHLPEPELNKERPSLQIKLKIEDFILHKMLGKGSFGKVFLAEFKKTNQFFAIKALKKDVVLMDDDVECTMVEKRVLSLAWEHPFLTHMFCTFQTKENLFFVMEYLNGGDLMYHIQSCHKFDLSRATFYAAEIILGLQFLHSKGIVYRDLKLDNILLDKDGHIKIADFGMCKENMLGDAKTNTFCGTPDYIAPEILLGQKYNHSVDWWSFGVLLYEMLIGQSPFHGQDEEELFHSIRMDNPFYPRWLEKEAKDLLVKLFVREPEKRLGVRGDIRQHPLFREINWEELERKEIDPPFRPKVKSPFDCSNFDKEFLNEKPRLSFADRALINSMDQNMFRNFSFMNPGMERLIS

[5] = biological target: Protein kinase C theta type (Homo sapiens) (UniProt Q04759); settings: at 1 µM
[6] = biological target: Protein kinase C beta type (Homo sapiens) (UniProt P05771); settings: at 0.1 µM
Sequence of Protein kinase C beta type (Homo sapiens) (P05771 2-671 limits assumed): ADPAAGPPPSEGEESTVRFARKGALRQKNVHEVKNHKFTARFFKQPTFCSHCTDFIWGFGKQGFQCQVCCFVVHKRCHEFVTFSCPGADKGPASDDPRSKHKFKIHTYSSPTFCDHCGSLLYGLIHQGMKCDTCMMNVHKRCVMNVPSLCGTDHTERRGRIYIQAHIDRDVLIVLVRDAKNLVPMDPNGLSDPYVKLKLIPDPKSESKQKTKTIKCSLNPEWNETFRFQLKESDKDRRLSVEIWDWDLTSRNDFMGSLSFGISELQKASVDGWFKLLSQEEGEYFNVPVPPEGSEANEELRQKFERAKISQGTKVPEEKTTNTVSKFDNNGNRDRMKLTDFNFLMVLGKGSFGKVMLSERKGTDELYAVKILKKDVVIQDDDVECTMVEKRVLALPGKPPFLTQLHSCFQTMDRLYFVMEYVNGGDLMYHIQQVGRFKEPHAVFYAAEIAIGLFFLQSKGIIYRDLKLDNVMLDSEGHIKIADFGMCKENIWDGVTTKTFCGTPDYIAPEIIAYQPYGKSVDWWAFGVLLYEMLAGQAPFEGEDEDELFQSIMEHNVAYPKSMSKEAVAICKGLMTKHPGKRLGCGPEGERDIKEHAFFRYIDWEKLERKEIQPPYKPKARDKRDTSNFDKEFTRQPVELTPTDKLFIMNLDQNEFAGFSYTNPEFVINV

[7] = biological target: Protein kinase C beta type (Homo sapiens) (UniProt P05771); settings: at 1 µM
[8] = biological target: T2, Serine/threonine-protein kinase D1 (Homo sapiens) (UniProt Q15139); settings: at 0.1 µM
T2 sequence (whole entry): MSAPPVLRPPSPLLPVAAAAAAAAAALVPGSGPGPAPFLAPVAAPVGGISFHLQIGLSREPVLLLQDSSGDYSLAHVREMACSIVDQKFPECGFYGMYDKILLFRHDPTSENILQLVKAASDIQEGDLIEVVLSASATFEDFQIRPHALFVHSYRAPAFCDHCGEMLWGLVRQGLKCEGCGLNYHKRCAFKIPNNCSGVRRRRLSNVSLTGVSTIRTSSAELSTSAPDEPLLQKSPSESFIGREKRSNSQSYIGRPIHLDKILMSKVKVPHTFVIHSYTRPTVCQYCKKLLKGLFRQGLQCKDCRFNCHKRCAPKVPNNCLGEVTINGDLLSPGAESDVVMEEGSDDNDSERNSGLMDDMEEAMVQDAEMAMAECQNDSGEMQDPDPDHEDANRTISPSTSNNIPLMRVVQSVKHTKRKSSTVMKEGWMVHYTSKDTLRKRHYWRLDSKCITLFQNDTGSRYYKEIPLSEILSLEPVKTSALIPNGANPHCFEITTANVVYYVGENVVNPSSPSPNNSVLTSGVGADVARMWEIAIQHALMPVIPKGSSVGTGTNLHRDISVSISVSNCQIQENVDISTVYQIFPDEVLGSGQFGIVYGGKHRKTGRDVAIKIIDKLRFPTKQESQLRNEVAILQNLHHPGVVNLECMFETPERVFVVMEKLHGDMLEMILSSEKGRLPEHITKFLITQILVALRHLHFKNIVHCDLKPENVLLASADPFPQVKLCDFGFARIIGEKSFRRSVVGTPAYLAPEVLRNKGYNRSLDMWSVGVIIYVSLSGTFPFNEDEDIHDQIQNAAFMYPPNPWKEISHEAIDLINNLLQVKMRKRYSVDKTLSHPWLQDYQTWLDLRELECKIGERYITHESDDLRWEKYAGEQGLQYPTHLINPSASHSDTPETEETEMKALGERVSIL

[9] = biological target: T2, Serine/threonine-protein kinase D1 (Homo sapiens); settings: at 1 µM
[10] = biological target: T3, Serine/threonine-protein kinase D2 (Homo sapiens) (UniProt Q9BZL6); settings: at 0.1 µM
T3 sequence (whole entry): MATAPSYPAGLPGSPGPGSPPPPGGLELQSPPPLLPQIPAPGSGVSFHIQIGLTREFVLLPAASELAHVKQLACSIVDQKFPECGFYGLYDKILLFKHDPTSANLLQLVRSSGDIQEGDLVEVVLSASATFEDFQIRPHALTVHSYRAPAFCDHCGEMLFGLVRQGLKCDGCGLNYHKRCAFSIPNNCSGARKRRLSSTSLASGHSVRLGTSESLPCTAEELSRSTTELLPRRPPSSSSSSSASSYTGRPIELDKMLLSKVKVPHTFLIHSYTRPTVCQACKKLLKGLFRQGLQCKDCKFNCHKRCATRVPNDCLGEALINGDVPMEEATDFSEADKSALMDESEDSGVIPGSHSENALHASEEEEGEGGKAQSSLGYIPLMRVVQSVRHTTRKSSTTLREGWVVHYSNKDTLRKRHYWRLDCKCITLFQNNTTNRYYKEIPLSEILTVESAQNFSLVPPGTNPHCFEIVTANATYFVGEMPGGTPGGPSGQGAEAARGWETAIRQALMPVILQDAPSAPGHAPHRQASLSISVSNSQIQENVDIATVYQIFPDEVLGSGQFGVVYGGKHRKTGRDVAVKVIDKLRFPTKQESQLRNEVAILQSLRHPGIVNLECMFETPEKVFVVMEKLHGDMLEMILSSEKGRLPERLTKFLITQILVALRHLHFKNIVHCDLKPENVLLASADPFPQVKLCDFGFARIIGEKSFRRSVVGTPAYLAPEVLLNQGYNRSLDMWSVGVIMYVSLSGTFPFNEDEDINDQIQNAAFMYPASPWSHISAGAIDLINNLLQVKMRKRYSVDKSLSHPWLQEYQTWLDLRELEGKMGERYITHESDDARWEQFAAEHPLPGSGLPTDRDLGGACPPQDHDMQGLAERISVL

[11] = biological target: T3, Serine/threonine-protein kinase D2 (Homo sapiens); settings: at 1 µM
[12] = biological target: T4, Serine/threonine-protein kinase D3 (Homo sapiens) (UniProt O94806); settings: at 0.1 µM
T4 sequence (whole entry): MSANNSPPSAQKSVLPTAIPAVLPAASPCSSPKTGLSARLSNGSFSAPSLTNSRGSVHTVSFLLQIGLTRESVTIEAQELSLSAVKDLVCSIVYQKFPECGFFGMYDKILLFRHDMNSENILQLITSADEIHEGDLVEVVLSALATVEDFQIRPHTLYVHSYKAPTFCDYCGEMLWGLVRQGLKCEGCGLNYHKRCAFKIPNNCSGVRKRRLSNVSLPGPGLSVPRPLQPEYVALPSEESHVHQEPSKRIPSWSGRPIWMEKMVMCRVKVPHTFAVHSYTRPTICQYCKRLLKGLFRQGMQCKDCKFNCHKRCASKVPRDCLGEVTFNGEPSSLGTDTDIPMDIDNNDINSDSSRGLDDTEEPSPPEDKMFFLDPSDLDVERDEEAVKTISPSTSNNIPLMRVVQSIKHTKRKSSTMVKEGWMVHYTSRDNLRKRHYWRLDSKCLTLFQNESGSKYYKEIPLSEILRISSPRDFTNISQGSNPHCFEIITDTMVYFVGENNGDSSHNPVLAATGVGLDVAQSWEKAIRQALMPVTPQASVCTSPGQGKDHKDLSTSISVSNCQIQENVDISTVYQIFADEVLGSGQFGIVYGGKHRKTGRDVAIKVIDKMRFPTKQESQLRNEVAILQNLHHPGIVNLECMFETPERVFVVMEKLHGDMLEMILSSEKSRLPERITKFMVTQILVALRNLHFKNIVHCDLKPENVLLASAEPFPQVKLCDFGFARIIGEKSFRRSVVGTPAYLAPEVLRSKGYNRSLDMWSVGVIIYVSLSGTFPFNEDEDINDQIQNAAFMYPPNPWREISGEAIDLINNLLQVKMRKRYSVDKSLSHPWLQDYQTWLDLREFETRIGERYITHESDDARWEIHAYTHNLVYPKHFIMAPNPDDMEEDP

[13] = biological target: T4, Serine/threonine-protein kinase D3 (Homo sapiens); settings: at 1 µM
[14] = biological target: T5, cGMP-dependent protein kinase 1 (Homo sapiens) (UniProt Q13976); settings: at 0.1 µM
T5 sequence (whole entry): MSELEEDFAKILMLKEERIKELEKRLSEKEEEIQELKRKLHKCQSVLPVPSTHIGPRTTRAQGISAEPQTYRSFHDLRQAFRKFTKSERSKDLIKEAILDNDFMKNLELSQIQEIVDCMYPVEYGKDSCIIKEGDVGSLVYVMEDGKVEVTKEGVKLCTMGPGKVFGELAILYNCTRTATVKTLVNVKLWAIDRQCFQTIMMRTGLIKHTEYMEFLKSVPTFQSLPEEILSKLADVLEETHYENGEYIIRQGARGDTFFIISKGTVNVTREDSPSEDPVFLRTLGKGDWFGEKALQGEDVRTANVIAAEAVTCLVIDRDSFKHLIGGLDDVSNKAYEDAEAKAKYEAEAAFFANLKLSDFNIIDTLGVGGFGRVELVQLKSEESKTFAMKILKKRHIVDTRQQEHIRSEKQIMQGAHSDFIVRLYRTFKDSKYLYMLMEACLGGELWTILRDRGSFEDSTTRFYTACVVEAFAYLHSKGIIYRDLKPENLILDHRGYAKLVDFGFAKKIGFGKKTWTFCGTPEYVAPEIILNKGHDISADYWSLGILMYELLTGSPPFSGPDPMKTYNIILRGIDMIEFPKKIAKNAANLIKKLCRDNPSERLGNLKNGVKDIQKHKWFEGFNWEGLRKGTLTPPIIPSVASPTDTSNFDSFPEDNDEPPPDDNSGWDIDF

[15] = biological target: T5, cGMP-dependent protein kinase 1 (Homo sapiens); settings: at 1 µM
[16] = biological target: T6, cGMP-dependent protein kinase 2 (Homo sapiens) (UniProt Q13237); settings: at 0.1 µM
T6 sequence (whole entry): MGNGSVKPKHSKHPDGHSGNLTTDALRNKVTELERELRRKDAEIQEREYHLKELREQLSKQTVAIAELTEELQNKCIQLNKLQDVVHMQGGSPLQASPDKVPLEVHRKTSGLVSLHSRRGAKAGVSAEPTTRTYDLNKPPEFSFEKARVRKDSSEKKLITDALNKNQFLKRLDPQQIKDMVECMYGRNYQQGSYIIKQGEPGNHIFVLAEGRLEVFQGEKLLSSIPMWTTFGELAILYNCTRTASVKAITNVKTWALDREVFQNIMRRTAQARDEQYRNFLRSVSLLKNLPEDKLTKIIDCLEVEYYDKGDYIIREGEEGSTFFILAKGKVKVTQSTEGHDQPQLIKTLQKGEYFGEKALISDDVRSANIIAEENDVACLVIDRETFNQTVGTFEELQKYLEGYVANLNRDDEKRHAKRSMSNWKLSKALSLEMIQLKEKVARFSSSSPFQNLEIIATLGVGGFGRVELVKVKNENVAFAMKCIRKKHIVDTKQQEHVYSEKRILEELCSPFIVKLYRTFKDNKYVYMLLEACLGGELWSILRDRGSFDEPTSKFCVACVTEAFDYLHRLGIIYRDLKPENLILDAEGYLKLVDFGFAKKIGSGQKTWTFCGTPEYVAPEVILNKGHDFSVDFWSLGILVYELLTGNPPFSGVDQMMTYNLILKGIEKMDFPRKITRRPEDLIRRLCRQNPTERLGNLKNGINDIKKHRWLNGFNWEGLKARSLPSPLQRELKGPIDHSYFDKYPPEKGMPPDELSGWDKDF

[17] = biological target: T6, cGMP-dependent protein kinase 2 (Homo sapiens); settings: at 1 µM
[18] = biological target: T7, cAMP-dependent protein kinase catalytic subunit PRKX (Homo sapiens) (UniProt P51817); settings: at 0.1 µM
T7 sequence (whole entry): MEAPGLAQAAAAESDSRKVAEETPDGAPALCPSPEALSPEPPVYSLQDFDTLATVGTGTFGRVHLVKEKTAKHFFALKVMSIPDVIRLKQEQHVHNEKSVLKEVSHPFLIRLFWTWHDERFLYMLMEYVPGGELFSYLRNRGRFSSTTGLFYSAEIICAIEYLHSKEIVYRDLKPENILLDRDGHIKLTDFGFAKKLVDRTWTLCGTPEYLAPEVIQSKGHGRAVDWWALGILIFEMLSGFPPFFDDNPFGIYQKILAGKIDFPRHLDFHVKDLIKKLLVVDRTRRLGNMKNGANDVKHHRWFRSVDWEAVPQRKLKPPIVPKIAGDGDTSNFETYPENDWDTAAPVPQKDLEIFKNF

[19] = biological target: T7, cAMP-dependent protein kinase catalytic subunit PRKX (Homo sapiens); settings: at 1 µM
[20] = biological target: Rho-associated protein kinase 1 (Homo sapiens) (UniProt Q13464); settings: at 0.1 µM;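 further: values are mean percent inhibition of ROCK1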
Sequence of Rho-associated protein kinase 1 (Homo sapiens) (Q13464 2-1354 limits assumed): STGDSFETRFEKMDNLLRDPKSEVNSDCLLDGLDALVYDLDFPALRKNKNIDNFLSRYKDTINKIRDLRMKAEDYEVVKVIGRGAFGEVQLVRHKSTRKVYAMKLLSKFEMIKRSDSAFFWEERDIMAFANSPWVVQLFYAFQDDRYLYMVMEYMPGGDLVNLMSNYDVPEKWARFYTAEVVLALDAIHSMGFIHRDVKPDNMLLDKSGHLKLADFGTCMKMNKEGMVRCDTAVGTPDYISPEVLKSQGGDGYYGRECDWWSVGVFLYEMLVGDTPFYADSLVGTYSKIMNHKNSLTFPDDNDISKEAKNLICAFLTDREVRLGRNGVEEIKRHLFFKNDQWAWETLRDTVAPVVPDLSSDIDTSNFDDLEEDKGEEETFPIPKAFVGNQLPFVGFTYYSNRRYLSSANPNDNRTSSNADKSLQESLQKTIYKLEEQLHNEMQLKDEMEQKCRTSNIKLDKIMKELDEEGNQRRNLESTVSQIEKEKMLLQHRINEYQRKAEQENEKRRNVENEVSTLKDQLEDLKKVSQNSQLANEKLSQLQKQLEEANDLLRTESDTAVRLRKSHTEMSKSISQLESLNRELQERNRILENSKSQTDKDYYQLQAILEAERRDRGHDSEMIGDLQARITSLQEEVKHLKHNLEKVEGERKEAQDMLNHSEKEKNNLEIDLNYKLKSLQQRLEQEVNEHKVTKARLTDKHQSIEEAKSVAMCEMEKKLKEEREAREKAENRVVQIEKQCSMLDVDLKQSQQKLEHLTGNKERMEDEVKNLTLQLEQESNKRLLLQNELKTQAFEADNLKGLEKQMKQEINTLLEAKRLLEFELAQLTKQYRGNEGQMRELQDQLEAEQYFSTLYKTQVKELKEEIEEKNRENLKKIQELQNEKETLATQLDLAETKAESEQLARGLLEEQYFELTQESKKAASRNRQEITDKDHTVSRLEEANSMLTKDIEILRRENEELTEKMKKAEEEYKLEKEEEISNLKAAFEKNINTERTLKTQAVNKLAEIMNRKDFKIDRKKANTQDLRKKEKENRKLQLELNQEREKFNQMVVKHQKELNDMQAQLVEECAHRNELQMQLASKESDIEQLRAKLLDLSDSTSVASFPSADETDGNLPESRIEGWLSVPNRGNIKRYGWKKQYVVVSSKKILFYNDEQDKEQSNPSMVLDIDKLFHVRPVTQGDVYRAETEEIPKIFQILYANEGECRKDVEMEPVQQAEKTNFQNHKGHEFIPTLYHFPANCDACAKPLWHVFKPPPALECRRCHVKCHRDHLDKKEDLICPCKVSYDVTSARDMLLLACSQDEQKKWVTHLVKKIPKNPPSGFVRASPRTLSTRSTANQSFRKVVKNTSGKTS

Row | Compound | inhibition [1] [%] | inhibition [2] [%] | inhibition [3] [%] | inhibition [4] [%] | inhibition [5] [%] | inhibition [6] [%] | inhibition [7] [%] | inhibition [8] [%] | inhibition [9] [%] | inhibition [10] [%] | inhibition [11] [%] | inhibition [12] [%] | inhibition [13] [%] | inhibition [14] [%] | inhibition [15] [%] | inhibition [16] [%] | inhibition [17] [%] | inhibition [18] [%] | inhibition [19] [%] | inhibition [20] [%]
1 | ON=C1CCc2cc(-c3nc(C4CCNCC4)[nH]c3-c3ccncc3)ccc21 | -1.84 | -0.01 | 4.71 | -0.55 | 1.23 | 0.45 | 7.96 | 0.36 | 5.6 | 1.54 | 9.97 | 1.39 | 8.68 | -0.33 | 1.76 | 0.54 | 2.55 | -0.73 | -2.69 | 0.17
2 | COc1ccc(-c2nn3ncccc3c2-c2ccnc(Nc3cccc(C(F)(F)F)c3)n2)cc1 | 1.55 | 0.94 | -0.08 | 1.65 | 0.8 | 1.35 | 2.07 | 3.56 | 3.79 | 1.6 | 3.1 | 3.18 | 3.3 | 1.97 | 2.64 | 1.78 | 2.6 | 2.11 | 1.89 | 0.25
